From ChEMBL document CHEMBL2218924, “A broad activity screen in support of a chemogenomic map for kinase signalling research and drug discovery” (Biochem J, 2013) come the findings set out here.

Test [1] deals with T1, Serine/threonine-protein kinase TBK1 (Homo sapiens) (UniProt Q9UHD2).
T1 sequence (whole entry): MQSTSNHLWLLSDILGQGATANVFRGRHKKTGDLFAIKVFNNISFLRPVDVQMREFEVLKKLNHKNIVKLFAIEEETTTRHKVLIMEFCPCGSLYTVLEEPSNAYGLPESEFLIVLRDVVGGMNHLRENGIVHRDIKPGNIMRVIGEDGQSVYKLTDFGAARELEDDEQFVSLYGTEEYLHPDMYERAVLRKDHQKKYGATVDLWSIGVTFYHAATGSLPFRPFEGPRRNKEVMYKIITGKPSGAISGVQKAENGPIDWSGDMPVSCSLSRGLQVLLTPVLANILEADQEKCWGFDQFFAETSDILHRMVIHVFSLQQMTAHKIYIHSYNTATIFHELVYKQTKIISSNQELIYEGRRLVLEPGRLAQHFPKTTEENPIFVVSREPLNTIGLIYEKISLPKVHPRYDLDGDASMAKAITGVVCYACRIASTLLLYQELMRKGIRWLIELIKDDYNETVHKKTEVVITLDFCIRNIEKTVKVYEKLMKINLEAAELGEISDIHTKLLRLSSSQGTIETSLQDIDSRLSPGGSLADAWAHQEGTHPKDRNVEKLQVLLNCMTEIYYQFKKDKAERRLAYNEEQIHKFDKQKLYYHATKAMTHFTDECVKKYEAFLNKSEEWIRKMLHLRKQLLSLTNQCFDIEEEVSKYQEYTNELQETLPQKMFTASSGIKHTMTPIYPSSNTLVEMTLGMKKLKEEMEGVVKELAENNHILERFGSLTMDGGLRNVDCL
As to conditions: at 10 µM.

Test [2] addresses T2, TGF-beta receptor type-1 (Homo sapiens) (UniProt P36897).
T2 sequence (whole entry): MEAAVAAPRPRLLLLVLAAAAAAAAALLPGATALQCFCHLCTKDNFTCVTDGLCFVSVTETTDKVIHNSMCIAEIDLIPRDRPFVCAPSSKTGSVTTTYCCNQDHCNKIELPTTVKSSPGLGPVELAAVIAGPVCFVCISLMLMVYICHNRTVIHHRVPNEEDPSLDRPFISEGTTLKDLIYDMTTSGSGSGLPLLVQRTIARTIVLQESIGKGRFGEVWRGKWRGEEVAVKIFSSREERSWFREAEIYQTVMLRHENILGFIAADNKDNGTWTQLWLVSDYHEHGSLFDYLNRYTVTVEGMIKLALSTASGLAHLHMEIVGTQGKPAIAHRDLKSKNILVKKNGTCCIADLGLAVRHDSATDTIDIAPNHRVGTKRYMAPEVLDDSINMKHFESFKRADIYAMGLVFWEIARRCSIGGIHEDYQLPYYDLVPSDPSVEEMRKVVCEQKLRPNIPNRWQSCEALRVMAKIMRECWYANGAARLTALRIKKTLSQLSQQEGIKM
As to conditions: at 1 µM.

Test [3] deals with T2, TGF-beta receptor type-1 (Homo sapiens). As to conditions: at 10 µM.
In test [4] the target is Insulin-like growth factor 1 receptor (Homo sapiens) (UniProt P08069). As to conditions: at 1 µM.
Chain of Insulin-like growth factor 1 receptor (Homo sapiens) (P08069 31-736 limits assumed): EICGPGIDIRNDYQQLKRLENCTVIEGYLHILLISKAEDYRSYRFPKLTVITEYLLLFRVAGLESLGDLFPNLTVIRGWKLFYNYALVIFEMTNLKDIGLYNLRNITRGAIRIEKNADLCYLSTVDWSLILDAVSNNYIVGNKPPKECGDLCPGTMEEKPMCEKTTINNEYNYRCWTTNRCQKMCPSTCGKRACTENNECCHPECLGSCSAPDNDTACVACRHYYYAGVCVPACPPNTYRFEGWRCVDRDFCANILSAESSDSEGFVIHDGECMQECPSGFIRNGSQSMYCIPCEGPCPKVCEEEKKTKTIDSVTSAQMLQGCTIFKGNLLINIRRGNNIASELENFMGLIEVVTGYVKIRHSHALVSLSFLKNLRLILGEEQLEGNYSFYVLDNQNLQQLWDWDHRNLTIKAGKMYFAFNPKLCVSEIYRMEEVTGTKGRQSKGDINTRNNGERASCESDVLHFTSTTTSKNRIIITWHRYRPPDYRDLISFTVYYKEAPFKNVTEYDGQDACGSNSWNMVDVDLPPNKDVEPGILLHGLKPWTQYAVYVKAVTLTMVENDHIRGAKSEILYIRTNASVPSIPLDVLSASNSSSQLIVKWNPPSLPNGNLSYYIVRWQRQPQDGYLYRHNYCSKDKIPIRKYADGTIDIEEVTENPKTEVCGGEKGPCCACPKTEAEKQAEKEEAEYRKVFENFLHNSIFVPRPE
Chain of Insulin-like growth factor 1 receptor (Homo sapiens) (P08069 741-1367 limits assumed): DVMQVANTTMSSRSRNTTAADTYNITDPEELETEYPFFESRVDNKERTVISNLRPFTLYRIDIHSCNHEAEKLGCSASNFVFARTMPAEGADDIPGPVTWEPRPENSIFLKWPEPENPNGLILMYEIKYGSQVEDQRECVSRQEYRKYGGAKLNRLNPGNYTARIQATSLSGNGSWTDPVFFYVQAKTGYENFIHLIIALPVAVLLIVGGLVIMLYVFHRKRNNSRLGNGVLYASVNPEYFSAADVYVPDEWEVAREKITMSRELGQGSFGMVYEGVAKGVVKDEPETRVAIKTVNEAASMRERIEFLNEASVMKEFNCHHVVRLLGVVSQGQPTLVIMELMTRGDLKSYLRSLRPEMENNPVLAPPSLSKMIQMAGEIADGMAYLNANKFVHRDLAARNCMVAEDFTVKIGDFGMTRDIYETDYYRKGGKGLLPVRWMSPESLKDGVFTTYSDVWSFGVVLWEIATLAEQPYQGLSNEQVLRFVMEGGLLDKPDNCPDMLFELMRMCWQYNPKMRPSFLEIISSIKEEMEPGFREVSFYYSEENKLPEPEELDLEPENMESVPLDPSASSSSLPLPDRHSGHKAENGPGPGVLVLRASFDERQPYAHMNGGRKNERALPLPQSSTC
Test [5] shares this target. As to conditions: at 10 µM.
The target in test [6] is T3, Inhibitor of nuclear factor kappa-B kinase subunit alpha (Homo sapiens) (UniProt O15111).
T3 sequence (whole entry): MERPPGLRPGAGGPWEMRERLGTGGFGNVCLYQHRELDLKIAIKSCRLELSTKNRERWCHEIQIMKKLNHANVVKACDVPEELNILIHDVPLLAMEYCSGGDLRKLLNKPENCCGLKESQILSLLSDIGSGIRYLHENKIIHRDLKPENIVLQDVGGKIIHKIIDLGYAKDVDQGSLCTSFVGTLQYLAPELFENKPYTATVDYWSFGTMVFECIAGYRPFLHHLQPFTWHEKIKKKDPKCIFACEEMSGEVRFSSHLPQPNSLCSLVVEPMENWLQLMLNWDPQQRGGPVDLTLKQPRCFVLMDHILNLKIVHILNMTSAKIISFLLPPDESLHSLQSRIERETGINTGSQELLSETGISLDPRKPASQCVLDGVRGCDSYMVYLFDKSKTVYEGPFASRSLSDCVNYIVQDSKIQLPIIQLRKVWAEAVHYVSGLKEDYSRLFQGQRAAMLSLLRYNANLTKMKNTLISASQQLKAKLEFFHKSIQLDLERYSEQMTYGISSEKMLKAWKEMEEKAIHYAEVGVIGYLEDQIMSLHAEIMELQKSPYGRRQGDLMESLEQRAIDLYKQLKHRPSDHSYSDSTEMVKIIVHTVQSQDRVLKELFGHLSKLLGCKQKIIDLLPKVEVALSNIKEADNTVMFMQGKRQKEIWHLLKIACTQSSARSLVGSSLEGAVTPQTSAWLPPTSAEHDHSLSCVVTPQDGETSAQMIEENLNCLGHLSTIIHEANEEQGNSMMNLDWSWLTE
As to conditions: at 1 µM.

The target in test [7] is T3, Inhibitor of nuclear factor kappa-B kinase subunit alpha (Homo sapiens). As to conditions: at 10 µM.
The target of test [8] is T4, Inhibitor of nuclear factor kappa-B kinase subunit beta (Homo sapiens) (UniProt O14920).
T4 sequence (whole entry): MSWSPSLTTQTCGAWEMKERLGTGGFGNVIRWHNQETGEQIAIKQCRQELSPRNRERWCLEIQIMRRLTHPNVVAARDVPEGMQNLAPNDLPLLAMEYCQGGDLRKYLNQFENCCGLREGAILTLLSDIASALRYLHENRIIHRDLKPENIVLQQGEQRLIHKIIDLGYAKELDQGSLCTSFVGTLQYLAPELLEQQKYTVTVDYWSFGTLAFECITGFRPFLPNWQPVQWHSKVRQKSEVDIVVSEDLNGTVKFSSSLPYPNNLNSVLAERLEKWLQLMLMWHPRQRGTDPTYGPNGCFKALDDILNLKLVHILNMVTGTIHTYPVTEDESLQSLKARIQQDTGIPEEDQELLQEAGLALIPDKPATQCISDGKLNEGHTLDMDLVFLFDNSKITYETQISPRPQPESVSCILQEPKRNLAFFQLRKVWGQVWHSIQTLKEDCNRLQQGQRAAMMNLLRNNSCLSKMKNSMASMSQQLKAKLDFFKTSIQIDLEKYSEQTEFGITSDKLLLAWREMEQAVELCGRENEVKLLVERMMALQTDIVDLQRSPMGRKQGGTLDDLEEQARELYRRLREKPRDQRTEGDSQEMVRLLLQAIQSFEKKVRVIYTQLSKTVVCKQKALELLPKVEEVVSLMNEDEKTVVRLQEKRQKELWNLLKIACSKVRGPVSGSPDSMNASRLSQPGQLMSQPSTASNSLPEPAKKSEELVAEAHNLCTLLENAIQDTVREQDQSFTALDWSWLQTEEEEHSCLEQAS
As to conditions: at 1 µM.

For test [9], the target named is T4, Inhibitor of nuclear factor kappa-B kinase subunit beta (Homo sapiens). As to conditions: at 10 µM.
Test [10] concerns the target Insulin receptor (Homo sapiens) (UniProt P06213). As to conditions: at 1 µM.

Chain of Insulin receptor (Homo sapiens) (P06213 28-758 limits assumed): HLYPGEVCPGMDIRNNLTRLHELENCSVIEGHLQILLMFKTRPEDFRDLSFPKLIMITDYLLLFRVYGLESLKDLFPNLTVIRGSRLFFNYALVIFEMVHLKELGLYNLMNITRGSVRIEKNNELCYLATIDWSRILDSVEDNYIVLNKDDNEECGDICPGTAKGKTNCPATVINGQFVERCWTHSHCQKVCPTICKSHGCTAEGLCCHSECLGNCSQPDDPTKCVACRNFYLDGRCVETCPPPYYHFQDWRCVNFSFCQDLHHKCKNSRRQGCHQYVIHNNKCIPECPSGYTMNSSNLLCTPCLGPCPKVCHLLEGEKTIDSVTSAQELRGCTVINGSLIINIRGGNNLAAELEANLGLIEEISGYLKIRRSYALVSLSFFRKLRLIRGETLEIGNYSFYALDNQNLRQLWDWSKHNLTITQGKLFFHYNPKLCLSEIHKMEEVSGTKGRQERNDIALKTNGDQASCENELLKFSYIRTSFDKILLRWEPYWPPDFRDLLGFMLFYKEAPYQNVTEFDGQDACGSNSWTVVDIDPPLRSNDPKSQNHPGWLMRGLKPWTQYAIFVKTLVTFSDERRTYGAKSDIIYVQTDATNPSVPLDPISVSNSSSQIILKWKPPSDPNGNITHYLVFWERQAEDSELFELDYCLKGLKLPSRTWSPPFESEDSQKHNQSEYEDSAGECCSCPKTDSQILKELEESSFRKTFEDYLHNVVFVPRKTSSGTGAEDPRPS
Chain of Insulin receptor (Homo sapiens) (P06213 763-1382 limits assumed): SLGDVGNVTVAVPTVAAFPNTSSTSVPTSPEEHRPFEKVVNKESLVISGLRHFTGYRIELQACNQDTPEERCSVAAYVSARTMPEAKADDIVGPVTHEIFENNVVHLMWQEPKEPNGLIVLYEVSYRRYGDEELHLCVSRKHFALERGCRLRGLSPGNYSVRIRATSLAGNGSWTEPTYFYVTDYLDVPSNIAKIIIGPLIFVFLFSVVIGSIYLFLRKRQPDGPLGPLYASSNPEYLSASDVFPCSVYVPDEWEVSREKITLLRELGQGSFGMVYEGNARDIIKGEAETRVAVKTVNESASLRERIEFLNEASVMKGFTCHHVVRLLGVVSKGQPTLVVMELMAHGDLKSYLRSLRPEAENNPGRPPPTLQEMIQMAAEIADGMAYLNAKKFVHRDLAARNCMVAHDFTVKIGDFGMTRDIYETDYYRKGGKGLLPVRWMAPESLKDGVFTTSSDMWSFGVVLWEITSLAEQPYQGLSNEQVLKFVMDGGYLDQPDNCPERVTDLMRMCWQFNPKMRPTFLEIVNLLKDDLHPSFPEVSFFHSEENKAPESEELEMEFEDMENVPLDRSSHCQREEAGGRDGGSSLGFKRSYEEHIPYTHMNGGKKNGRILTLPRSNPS

In the case of `O=C1NC(=O)/C(=C/c2ccc3c(c2)OC(F)(F)O3)S1`, the residual activity in test [1] came to 67%; in test [2], 95%; in [3], 89%; in test [4] it was 113%; in test [5] it was 102%; in test [6] it was 112%. For the same compound, the residual activity is 107% in test [7], 111% in test [8], 92% in test [9] and 111% in test [10].
